Source: PubChem BioAssay
The other results are listed elsewhere or left out. Active and inactive are the calls of the source. Cut-off read from the data, not from the text of the source, unless noted: active = activation above about 8.9%; inactive = the rest.

How the values were obtained:
[1] = tested on: Fam108b (Abhd17b) serine hydrolase [Mus musculus]; assay: mouse Fam108b serine hydrolase inhibitors, confirmation, counter-screen for RBBP9 inhibitor project, biochemical, fluorescence polarization, triplicate (AID 1978;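 active = inhibition above a limit from the primary screen, the mean over all compounds plus 3 SD, cut at about 19% in these data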;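 note: 0% = median of active Fam108b wells and 100% = catalytically dead S170A mutant; inhibitors free the probe so polarization falls as inhibition rises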); conditions: recombinant Fam108b, FP-Rh probe fluorescence polarization; at 9.51 µM; active compounds read high
[2] = target: Oxysterols receptor LXR-beta (Homo sapiens) (UniProt P55055); assay: LXR agonists, Gal4 luciferase reporter, confirmation, counter-screen for hcDAF-12 agonist project, cell-based, luminescence, HEK293, H. contortus campaign (AID 743027;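 active = mean percent activation of the reporter above a cutoff set as the average over tested compounds plus their standard deviation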); conditions: HEK293 Gal4-LXR tk-luc reporter, 24 h, at 6.8 µM, active compounds read high, normalized: DMSO 0%, positive control 100%
Sequence of Oxysterols receptor LXR-beta (Homo sapiens) (P55055 whole entry, looked up, the tested form may be a part): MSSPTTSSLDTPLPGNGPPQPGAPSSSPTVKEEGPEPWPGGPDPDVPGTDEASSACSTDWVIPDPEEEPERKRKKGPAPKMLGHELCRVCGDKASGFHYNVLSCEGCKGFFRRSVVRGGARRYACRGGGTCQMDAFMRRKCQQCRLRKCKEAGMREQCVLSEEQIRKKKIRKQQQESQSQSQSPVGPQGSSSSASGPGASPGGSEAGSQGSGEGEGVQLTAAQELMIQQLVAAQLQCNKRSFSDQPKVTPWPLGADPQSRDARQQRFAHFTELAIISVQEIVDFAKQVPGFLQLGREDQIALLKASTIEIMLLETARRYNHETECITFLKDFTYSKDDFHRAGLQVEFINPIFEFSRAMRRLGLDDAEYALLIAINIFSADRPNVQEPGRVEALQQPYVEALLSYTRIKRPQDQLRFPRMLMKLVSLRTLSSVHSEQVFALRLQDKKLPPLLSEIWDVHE

[3] = tested on: Nuclear hormone receptor DAF-12 (Haemonchus contortus); assay: H. contortus DAF-12 receptor agonists, confirmation, cell-based, luminescence, HEK293, lit1-tk-luc, triplicate (AID 743032;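 active = mean activation across triplicate tests above the threshold derived from the earlier primary screen, cut at about 5.5% in these data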;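 note: 0% = DMSO only wells and 100% = 3 µM Δ7-dafachronic acid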); conditions: HEK293 hcDAF-12 lit1-tk-luc reporter, at 6.8 µM, active compounds read high, % of Δ7-dafachronic acid response
[4] = tested on: HIV-1 integrase (multimerization); assay: HIV-1 IN multimer formation enhancers, counter-screen for LEDGF/p75 integration inhibitor project, biochemical, TR-FRET (AID 1053131); conditions: TR-FRET HIV-1 integrase multimerization, at 7.7 µM, active compounds read high
[5] = TR-FRET optical interference artefacts, confirmation, artefact control for LEDGF/p75-dependent integration inhibitor project, biochemical, HIV-1 IN multimerization (AID 1053135;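 active = inhibition above the mean over all tested compounds plus 3 SD, which no compound reached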;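 note: 0% = integrase with antibodies and DMSO and 100% = antibodies without integrase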); conditions: TR-FRET optical interference counterscreen, at 7.7 µM, active compounds read high
[6] = tested on: HIV-1 integrase / human LEDGF/p75 complex; assay: inhibitors of HIV-1 IN-LEDGF/p75 DNA integration, confirmation, biochemical, TR-FRET (AID 1053136; in the data active = inhibition above about 14%); conditions: TR-FRET LEDGF/p75-dependent HIV-1 integration, at 3.7 µM, active compounds read high
[7] = target: Glutathione S-transferase omega-1 (Homo sapiens) (UniProt P78417); assay: GSTO1 inhibitor hit confirmation, counter-screen for RBBP9 inhibitor project, biochemical, fluorescence polarization, triplicate (AID 2176;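 active = inhibition above the primary screen's cutoff, its mean inhibition plus 3 SD, cut at about 35% in these data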;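 note: loss of polarization as inhibitors block binding of rhodamine sulfonate ester activity probe; 0% = GSTO1 with DMSO and 100% = wells lacking GSTO1 enzyme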); conditions: recombinant GSTO1, probe fluorescence polarization; at 5.96 µM; active compounds read high
Sequence of Glutathione S-transferase omega-1 (Homo sapiens) (P78417 whole entry, looked up): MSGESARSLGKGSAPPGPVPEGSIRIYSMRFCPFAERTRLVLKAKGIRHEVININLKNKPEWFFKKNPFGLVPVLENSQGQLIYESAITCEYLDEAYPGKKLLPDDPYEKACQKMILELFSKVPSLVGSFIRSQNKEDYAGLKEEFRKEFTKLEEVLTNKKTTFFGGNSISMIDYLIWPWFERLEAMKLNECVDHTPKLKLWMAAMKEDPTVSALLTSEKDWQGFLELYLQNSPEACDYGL

[8] = target: Protein-arginine deiminase type-4 (Homo sapiens) (UniProt Q9UM07); assay: human PAD4 inhibitors, confirmation, biochemical, fluorescence polarization (AID 488796;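 active = mean inhibition across replicates above the hit cutoff set by the earlier primary screen, cut at about 15% in these data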;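 note: inhibitors block active-site labeling by the probe so polarization falls; 0% = PAD4 with probe and DMSO and 100% = probe without PAD4 enzyme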); conditions: recombinant PAD4, RCA probe fluorescence polarization; at 6.36 µM; active compounds read high
Sequence of Protein-arginine deiminase type-4 (Homo sapiens) (Q9UM07 whole entry, looked up): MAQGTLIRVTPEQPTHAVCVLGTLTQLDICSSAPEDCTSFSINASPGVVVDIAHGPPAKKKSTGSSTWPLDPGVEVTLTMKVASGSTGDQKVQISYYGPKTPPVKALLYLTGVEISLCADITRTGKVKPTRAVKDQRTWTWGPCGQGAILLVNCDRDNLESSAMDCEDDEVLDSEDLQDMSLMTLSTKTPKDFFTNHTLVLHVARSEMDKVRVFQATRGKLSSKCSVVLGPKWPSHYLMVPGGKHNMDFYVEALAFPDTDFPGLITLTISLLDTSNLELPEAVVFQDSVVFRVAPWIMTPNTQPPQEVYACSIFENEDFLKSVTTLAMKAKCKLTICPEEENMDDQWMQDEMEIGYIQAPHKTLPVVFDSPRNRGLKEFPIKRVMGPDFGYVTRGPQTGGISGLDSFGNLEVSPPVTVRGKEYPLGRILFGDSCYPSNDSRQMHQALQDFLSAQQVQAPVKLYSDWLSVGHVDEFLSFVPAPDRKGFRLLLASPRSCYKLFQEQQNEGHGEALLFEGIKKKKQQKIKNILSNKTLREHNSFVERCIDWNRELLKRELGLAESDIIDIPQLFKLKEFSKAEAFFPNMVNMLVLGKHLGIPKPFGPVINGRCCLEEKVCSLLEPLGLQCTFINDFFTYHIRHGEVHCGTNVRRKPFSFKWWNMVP

[9] = target: Bcl-2-like protein 1 (Homo sapiens) (UniProt Q07817); assay: Bcl-xL inhibitors blocking Bim BH3 binding, confirmation, counter-screen for MCL1 inhibitor project, biochemical, fluorescence polarization (AID 2166;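 active = inhibition above a cutoff equal to the mean inhibition of all tested compounds plus 3 SD, cut at about 30% in these data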); conditions: GST-Bcl-xL / FITC-Bim BH3 peptide FP binding; at 10.9 µM; active compounds read high
Sequence of Bcl-2-like protein 1 (Homo sapiens) (Q07817 whole entry, looked up): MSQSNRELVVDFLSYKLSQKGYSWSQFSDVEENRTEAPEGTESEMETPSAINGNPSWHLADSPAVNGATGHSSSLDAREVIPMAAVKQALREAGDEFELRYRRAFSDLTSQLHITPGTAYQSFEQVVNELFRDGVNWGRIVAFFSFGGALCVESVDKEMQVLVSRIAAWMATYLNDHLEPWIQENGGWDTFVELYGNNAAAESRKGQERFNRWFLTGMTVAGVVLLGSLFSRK

[10] = target: Induced myeloid leukemia cell differentiation protein Mcl-1 (Homo sapiens) (UniProt Q07820); assay: inhibitors of MCL1 binding to BIM-BH3, confirmation, biochemical, fluorescence polarization, triplicate (AID 2168;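 active = inhibition above the average of all tested compounds plus 3 SD, cut at about 40% in these data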;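 note: 0% = DMSO wells and 100% = unlabeled Bim-BH3 control peptide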); conditions: GST-MCL1 / FITC-Bim-BH3 fluorescence polarization; at 10.9 µM; active compounds read high
Sequence of Induced myeloid leukemia cell differentiation protein Mcl-1 (Homo sapiens) (Q07820 whole entry, looked up): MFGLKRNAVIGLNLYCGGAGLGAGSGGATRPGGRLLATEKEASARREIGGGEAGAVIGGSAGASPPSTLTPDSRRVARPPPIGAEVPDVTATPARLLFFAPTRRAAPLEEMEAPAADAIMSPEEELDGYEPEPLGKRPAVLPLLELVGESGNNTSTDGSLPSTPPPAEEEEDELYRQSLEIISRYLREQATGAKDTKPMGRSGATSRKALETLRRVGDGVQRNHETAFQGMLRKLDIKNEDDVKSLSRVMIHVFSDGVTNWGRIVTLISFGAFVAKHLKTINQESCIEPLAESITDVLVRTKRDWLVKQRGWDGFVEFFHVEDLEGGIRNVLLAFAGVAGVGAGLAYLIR

[11] = target: Platelet-activating factor acetylhydrolase (Homo sapiens) (UniProt Q13093); assay: pPAFAH (PLA2G7) enzyme inhibitors, confirmation, biochemical, fluorescence polarization, human (AID 463230;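 active = mean inhibition of the triplicate above the hit cutoff set for the earlier primary screen, cut at about 25% in these data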;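 note: 0% = enzyme with DMSO and 100% = wells lacking pPAFAH enzyme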); conditions: recombinant pPAFAH, FP-Rh probe fluorescence polarization; at 3.39 µM; active compounds read high
Sequence of Platelet-activating factor acetylhydrolase (Homo sapiens) (Q13093 whole entry, looked up): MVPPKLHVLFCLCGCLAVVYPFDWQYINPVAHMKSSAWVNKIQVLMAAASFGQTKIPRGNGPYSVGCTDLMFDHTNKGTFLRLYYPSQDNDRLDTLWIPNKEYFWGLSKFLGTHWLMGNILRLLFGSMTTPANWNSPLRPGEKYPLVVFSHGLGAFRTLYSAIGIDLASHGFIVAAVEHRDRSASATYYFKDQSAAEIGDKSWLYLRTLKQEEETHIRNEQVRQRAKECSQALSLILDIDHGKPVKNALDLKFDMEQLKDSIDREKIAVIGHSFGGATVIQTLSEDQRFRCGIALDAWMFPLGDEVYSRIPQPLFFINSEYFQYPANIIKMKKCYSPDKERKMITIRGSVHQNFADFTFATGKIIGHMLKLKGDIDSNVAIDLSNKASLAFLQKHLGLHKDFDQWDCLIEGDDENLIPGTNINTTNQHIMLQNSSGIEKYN

[12] = target: Serine protease HTRA1 (Homo sapiens) (UniProt Q92743); assay: HTRA1 protease inhibitors, retest, confirmation, biochemical, fluorescence polarization (AID 540248;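 active = mean inhibition over three repeats above a set limit taken from the earlier primary screen, cut at about 37% in these data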;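 note: 0% = HTRA1 with DMSO and 100% = wells lacking HTRA1; inhibitors block probe binding so polarization drops and inhibition rises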); conditions: recombinant HTRA1, FP-rhodamine activity-based probe, at 5.96 µM, active compounds read high
[13] = compounds interfering with TAMRA-BSA probe, counter-screen for TCR-CD3 interaction inhibitor project, biochemical, fluorescence, TAMRA-labeled BSA (AID 652035; in the data active = inhibition above about 23%;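 note: 0% = buffer low control and 100% = reference high control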); conditions: TAMRA-labeled BSA probe fluorescence counterscreen; at 9.4 µM; active compounds read high
[14] = tested on: T-cell receptor (TCR)-CD3 interaction, human; assay: TCR-CD3 interaction inhibitors, retest, confirmation, biochemical, fluorescence, TAMRA-labeled TCR probe (AID 652036; in the data active = inhibition above about 19%); conditions: TAMRA-labeled TCR probe fluorescence binding assay; at 9.4 µM; active compounds read high
[15] = target: (Lyso)-N-acylphosphatidylethanolamine lipase (Mus musculus) (UniProt Q8VD66); assay: ABHD4 inhibitors, retest, confirmation, biochemical, fluorescence polarization, mouse (AID 720658;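 active = mean inhibition across replicates above the hit cutoff set in the primary screen, cut at about 30% in these data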;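 note: 0% = wild-type ABHD4 with DMSO and 100% = catalytically dead S159A mutant with DMSO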); conditions: purified mABHD4, FP-Rh probe fluorescence polarization; at 8.92 µM; active compounds read high
Sequence of (Lyso)-N-acylphosphatidylethanolamine lipase (Mus musculus) (Q8VD66 whole entry, looked up, the tested form may be a part): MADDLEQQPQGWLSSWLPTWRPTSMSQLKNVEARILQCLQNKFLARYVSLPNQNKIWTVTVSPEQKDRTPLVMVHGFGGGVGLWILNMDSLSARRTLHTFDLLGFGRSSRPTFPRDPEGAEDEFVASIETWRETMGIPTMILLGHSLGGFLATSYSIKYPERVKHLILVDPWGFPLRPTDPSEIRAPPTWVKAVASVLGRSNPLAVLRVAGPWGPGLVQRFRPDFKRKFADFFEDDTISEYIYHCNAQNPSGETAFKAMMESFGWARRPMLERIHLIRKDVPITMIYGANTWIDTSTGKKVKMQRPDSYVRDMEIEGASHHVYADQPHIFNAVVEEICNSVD

[16] = target: Nuclear receptor coactivator 1 (Homo sapiens) (UniProt Q15788); assay: SRC1 coactivator transcriptional activity inhibitors, confirmation, cell-based, luminescence, quadruplicate (AID 588820;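 active = mean inhibition above 46.68%, the untreated control wells mean plus 3 SD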;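 note: 0% = DMSO wells and 100% = gossypol 36 µM treated wells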); conditions: HEK293 GAL4-SRC1 luciferase reporter, at 3.6 µM, active compounds read high
Sequence of Nuclear receptor coactivator 1 (Homo sapiens) (Q15788 whole entry, looked up, the tested form may be a part): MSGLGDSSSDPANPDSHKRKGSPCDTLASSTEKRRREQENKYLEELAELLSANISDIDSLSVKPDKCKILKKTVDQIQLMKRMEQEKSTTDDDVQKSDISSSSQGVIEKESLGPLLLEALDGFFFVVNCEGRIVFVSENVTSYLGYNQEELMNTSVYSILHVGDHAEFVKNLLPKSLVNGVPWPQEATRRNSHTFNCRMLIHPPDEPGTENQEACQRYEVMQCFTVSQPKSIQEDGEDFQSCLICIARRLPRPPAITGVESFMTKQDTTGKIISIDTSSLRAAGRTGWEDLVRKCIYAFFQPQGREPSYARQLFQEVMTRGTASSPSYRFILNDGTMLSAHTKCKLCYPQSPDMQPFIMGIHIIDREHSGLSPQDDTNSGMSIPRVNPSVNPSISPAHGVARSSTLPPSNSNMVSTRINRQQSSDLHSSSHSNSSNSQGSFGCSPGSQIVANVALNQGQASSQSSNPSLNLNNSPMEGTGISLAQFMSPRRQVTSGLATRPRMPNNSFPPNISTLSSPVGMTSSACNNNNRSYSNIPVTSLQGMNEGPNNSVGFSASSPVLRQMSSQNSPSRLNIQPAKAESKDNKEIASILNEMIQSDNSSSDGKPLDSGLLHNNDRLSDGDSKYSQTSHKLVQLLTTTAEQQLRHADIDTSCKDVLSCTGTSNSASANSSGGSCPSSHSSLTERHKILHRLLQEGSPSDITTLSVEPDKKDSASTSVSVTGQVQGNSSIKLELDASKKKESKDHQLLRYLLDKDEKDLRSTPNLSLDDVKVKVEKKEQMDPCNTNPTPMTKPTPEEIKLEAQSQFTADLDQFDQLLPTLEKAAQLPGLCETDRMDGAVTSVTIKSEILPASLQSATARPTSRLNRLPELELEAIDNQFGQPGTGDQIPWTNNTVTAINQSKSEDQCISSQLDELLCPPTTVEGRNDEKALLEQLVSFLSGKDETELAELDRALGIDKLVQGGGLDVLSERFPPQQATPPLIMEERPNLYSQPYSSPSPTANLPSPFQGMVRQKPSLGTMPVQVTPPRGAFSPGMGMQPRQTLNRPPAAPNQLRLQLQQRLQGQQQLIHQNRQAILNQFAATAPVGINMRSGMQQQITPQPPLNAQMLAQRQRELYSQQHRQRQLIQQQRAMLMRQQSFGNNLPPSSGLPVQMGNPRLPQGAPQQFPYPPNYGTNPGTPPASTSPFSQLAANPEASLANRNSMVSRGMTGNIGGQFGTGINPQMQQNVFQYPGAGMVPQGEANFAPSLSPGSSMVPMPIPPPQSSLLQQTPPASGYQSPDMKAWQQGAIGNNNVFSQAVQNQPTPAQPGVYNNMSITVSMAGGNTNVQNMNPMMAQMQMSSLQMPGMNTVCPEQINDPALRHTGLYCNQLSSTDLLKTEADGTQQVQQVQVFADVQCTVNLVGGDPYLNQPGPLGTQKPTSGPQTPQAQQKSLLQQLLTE

[17] = VP16 transactivation inhibitors, counter-screen for SRC1 inhibitor project, cell-based, luminescence, high throughput (AID 588824; in the data active = inhibition above about 25%); conditions: cell-based VP16 transactivation luciferase luminescence; at 3.6 µM; active compounds read high
[18] = target: Peroxisome proliferator-activated receptor gamma (Homo sapiens) (UniProt P37231); assay: agonists of PPARgamma SRC-2 coactivator recruitment, confirmation, biochemical, HTS (AID 1297; in the data active = activation above about 22%;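 note: 0% = vehicle alone and 100% = reference agonist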); conditions: biochemical SRC-2 recruitment by PPARgamma; at 8 µM; active compounds read high
Sequence of Peroxisome proliferator-activated receptor gamma (Homo sapiens) (P37231 whole entry, looked up): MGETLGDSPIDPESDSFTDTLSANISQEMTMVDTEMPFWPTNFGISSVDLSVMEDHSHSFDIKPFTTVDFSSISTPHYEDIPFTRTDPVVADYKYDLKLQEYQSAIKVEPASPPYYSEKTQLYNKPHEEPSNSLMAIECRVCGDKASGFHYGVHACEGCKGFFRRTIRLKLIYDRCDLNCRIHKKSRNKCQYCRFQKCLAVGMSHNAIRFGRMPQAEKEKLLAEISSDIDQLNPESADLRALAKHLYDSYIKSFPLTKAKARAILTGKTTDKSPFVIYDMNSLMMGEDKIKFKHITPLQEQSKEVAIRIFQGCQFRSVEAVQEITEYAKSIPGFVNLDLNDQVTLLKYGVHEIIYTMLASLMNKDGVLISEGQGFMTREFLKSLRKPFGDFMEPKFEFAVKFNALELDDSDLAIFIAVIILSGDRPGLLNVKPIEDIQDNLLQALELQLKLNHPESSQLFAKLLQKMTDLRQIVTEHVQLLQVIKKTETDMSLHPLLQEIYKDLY

[19] = target: Peroxisome proliferator-activated receptor gamma (Homo sapiens) (UniProt P37231); assay: PPARgamma agonists recruiting SRC-1 coactivator, confirmation, biochemical (AID 1300; in the data active = activation above about 20%;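 note: 0% = vehicle wells and 100% = reference agonist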); conditions: PPARgamma–SRC-1 coactivator recruitment biochemical assay; at 8 µM; active compounds read high
[20] = target: Peroxisome proliferator-activated receptor gamma (Homo sapiens) + Nuclear receptor coactivator 3 (Homo sapiens) (UniProt P37231+Q9Y6Q9); assay: PPARgamma-driven SRC-3 coactivator recruitment agonists, confirmation, biochemical (AID 1301; in the data active = activation above about 24%;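 note: 0% = vehicle wells and 100% = reference agonist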); conditions: biochemical PPARgamma-SRC-3 coactivator recruitment, agonist mode; at 8 µM; active compounds read high

c1ccc(C2=Nc3cccc4cccc(c34)N2)cc1
inactive: inhibition [1] 6.39% | activation [2] -0.31% | activation [3] 3.48% | activation [4] 4.54% | inhibition [5] -16.1% | inhibition [6] 8.24%

COc1ccccc1C1C(C#N)=C(N)Oc2c1c(-c1ccccc1)nn2-c1ccccc1 (centres undefined)
inactive: inhibition [1] -8.81% | inhibition [7] 12.6% | inhibition [8] 2.3% | activation [4] 0.86% | inhibition [5] -4.34% | inhibition [6] 1.22%

Cc1sc2nc(SCC(=O)c3ccc(O)c(O)c3)n(Cc3ccco3)c(=O)c2c1C
active: inhibition [6] 39.2%
inactive: activation [4] 8.33% | inhibition [5] -41.9%

Cc1c(CC(=O)N2CCN(C(=O)C3COc4ccccc4O3)CC2)c(=O)oc2c(O)c(O)ccc12 (centres undefined)
active: inhibition [9] 69.1% | inhibition [10] 89% | inhibition [11] 78.1% | inhibition [12] 88.8% | inhibition [14] 60.5% | activation [4] 16.8% | inhibition [6] 86.8%
inactive: inhibition [13] -7.93% | inhibition [15] 16% | inhibition [5] -84.6%

Cc1cc2c(c(=O)n1Cc1ccco1)C(c1ccccc1)C(C#N)=C(N)O2 (centres undefined)
inactive: activation [4] 1.58% | inhibition [5] -5.7% | inhibition [6] -9.1%

CCc1cc2c(SCC(=O)Nc3ncc(Cl)c(C)c3Cl)ncnc2s1
inactive: activation [4] -0.15% | inhibition [5] 0.78% | inhibition [6] 0.88%

Cc1oc2c(c1C(=O)N1CCOCC1)C(=O)c1ccccc1C2=O
inactive: inhibition [7] 29.9% | inhibition [16] -13.7% | inhibition [17] 6.29% | activation [4] -2.24% | inhibition [5] 11.3%
active: inhibition [6] 20.2%

CN(CC(=O)Nc1ccc(S(=O)(=O)N2CCCC2)cc1)Cc1ccc(Cl)c(Cl)c1
inactive: activation [4] 3.77% | inhibition [5] -13.1% | inhibition [6] 5.4%

CC1(C(=O)NS(=O)(=O)c2ccccc2)CCN1C(=O)Cc1ccc(-c2ccccc2)cc1 (centres undefined)
inactive: activation [4] -0.39% | inhibition [5] 2.02% | inhibition [6] 1.27%

Oc1ccc(N=Cc2sc3ccccc3c2Cl)cc1
active: inhibition [12] 50.3% | activation [4] 10.4% | inhibition [6] 55.2%
inactive: inhibition [7] 12.2% | inhibition [8] 3% | inhibition [13] 13.2% | inhibition [14] 7.56% | inhibition [15] -6.63% | inhibition [5] -37.1%

C=CCN1C(=O)C(O)(CC(=O)c2ccccn2)c2ccccc21 (centres undefined)
inactive: activation [4] 0.97% | inhibition [5] -4.84% | inhibition [6] 0.38%

O=C(CN(C(=O)c1csnn1)c1cccc(Cl)c1)NC1CCCC1
inactive: activation [4] -0.52% | inhibition [5] 2.68% | inhibition [6] 3.72%

Cc1cc(Oc2ccc(Cl)cc2)nc(SCC(=O)c2ccccc2)n1
inactive: activation [4] -0.31% | inhibition [5] 1.56% | inhibition [6] -0.68%

Cc1ccc(C(=O)N/C(=C/c2cccs2)C(=O)N2CCCCC2)cc1
inactive: activation [4] -0.16% | inhibition [5] 0.87% | inhibition [6] 0.33%

COC(=O)C1=C(C)N(C)C(=O)NC1c1ccc([N+](=O)[O-])o1 (centres undefined)
inactive: activation [4] 0.76% | inhibition [5] -3.75% | inhibition [6] 0.3%

CC(C)Cn1c(N)c(C(=O)NCc2cccs2)c2nc3ccccc3nc21
inactive: inhibition [7] -4.29% | activation [4] 3.66% | inhibition [5] -13.3% | inhibition [6] -3.17%

CCCCNC(=O)OC1CC2CC1[C@H]1CCCCN1C2=O (some centres undefined)
inactive: activation [4] -0.71% | inhibition [5] 3.63% | inhibition [6] -1.12%

CN(C(=O)COC(=O)c1cc(-c2ccco2)nc2ccccc12)C1CCS(=O)(=O)C1 (centres undefined)
inactive: inhibition [13] 3.94% | inhibition [5] -121%
active: inhibition [9] 34.6% | inhibition [10] 95.6% | inhibition [7] 38.5% | inhibition [14] 28.1% | activation [4] 24.1% | inhibition [6] 53.3%

CCOc1cccc(=O)c2c(C)n(CC3CCCO3)c(C)c12 (centres undefined)
inactive: activation [4] 2.93% | inhibition [5] -10.4% | inhibition [6] 4.91%

NC1=NN(c2cccc(C(=O)O)c2)C(=O)C1
inactive: inhibition [5] -62% | inhibition [6] -2.77%
active: activation [4] 12.3%

COc1ccc(C2CC(c3cccs3)=NN2C(=O)COC(=O)c2cc3ccccc3cc2O)cc1OC (centres undefined)
inactive: activation [4] -0.23% | inhibition [5] 1.12% | inhibition [6] -6.48%

CN(C)c1ccc(N/C=C/C(=O)C(F)(F)F)cc1
inactive: activation [18] 21.7% | activation [19] 15.3% | activation [20] 12.7% | inhibition [7] 6.83% | inhibition [11] -0.71% | inhibition [8] 1.99% | inhibition [12] 5.14% | inhibition [13] 0.92% | inhibition [14] 2.09% | inhibition [15] 2.7% | inhibition [5] -51.7% | inhibition [6] 0%
active: activation [4] 14.5%
